From PubChem BioAssay AID1159580 (chemical genetic matrix, 2015)
About 2,000 (36%) of roughly 5,500 compounds were called active. Inconclusive results (about 18%) are left out. Cut-off read from the data, not from the text of the source: active = normalized growth mostly below about 0.91 (no sharp cut-off); inconclusive = no clear call, values can overlap the other calls; inactive = mostly above about 0.92. Some of the results follow.

Test: chemical genetic growth profiling, strain panel (AID 1159580);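 note: tested at 20 µM; growth read once vehicle control cultures reached saturation at 30 °C; 1 = growth at the plate median or of vehicle wells; lower values mean less growth of the strain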
Details: S. cerevisiae deletion strains, growth OD
[1] = locus YDL101C, strain DUN1, active compounds read low
[2] = locus YHR030C, strain SLT2, active compounds read low
[3] = locus YHR079C, strain IRE1, active compounds read low
[4] = locus YJL095W, strain BCK1, active compounds read low
[5] = locus YJR066W, strain TOR1, active compounds read low
[6] = locus YLR113W, strain HOG1, active compounds read low
[7] = locus YNL183C, strain NPR1, active compounds read low
[8] = locus YOR231W, strain MKK1, active compounds read low
[9] = locus YPL256C, strain CLN2, active compounds read low
[10] = locus YAL013W, strain DEP1, active compounds read low
[11] = locus YJR075W, strain HOC1, active compounds read low
[12] = locus YMR307W, strain GAS1, active compounds read low
[13] = locus YNL153C, strain GIM3, active compounds read low
[14] = locus YPL241C, strain CIN2, active compounds read low

Measured: normalized growth

Cc1onc(-c2ccccc2Cl)c1-c1nc2ccccc2c(=O)o1
inactive: locus YAR019C, strain CDC15, active compounds read low 0.97 | locus YBL105C, strain PKC1, active compounds read low 0.975 | locus YBR135W, strain CKS1, active compounds read low 0.975 | locus YBR136W, strain MEC1, active compounds read low 0.973 | locus YBR160W, strain CDC28, active compounds read low 0.971 | locus YDL017W, strain CDC7, active compounds read low 0.969 | locus YDL028C, strain MPS1, active compounds read low 0.979 | [1] 0.963 | locus YDL108W, strain KIN28, active compounds read low 0.97 | locus YDL132W, strain cdc53, active compounds read low 0.975 | locus YDL214C, strain PRR2, active compounds read low 0.968 | locus YDR052C, strain DBF4, active compounds read low 0.969 | locus YDR054C, strain cdc34, active compounds read low 0.964 | locus YDR226W, strain ADK1, active compounds read low 0.97 | locus YDR477W, strain SNF1, active compounds read low 0.962 | locus YER123W, strain YCK3, active compounds read low 0.953 | locus YER133W, strain GLC7, active compounds read low 0.984 | locus YFL009W, strain cdc4, active compounds read low 0.974 | locus YFL029C, strain CAK1, active compounds read low 0.956 | locus YFR003C, strain YPI1, active compounds read low 0.972 | locus YFR019W, strain FAB1, active compounds read low 0.979 | locus YFR028C, strain CDC14, active compounds read low 0.973 | locus YGR040W, strain KSS1, active compounds read low 0.96 | locus YGR052W, strain FMP48, active compounds read low 1.03 | locus YGR092W, strain DBF2, active compounds read low 0.983 | [2] 0.958 | [3] 0.936 | locus YHR082C, strain KSP1, active compounds read low 0.991 | locus YHR205W, strain SCH9, active compounds read low 0.932 | locus YIL147C, strain SLN1, active compounds read low 0.969 | [4] 0.954 | locus YJL128C, strain PBS2, active compounds read low 0.925 | locus YJL157C, strain FAR1, active compounds read low 0.987 | locus YJR016C, strain ILV3, active compounds read low 0.974 | locus YJR066W, strain TOR1 (second series), active compounds read low 0.967 | [5] 0.978 | locus YKL048C, strain ELM1, active compounds read low 0.947 | locus YKL067W, strain YNK1, active compounds read low 0.961 | locus YKL101W, strain HSL1, active compounds read low 0.939 | locus YKL193C, strain SDS22, active compounds read low 0.969 | locus YKL203C, strain TOR2, active compounds read low 1.02 | [6] 0.872 | locus YLR133W, strain CKI1, active compounds read low 0.965 | locus YLR403W, strain SFP1, active compounds read low 0.953 | locus YML070W, strain DAK1, active compounds read low 0.956 | locus YMR001C, strain CDC5, active compounds read low 0.974 | locus YMR205C, strain PFK2 (second series), active compounds read low 0.955 | locus YMR277W, strain FCP1, active compounds read low 0.987 | locus YNL006W, strain LST8, active compounds read low 0.982 | locus YNL020C, strain ARK1, active compounds read low 0.969 | locus YNL161W, strain CBK1, active compounds read low 0.969 | [7] 0.96 | locus YNL207W, strain RIO2, active compounds read low 0.97 | locus YNL222W, strain SSU72, active compounds read low 0.975 | locus YNL307C, strain MCK1 (second series), active compounds read low 0.987 | locus YOL078W, strain AVO1, active compounds read low 0.976 | locus YOL136C, strain PFK27, active compounds read low 0.958 | locus YOR061W, strain CKA2, active compounds read low 0.961 | locus YOR119C, strain RIO1, active compounds read low 0.983 | [8] 0.929 | locus YOR329C, strain SCD5, active compounds read low 0.966 | locus YPL031C, strain PHO85, active compounds read low 0.978 | locus YPL153C, strain RAD53, active compounds read low 0.956 | locus YPL204W, strain HRR25, active compounds read low 0.978 | locus YPL209C, strain IPL1, active compounds read low 0.969 | [9] 0.882 | locus YPR025C, strain CCL1, active compounds read low 0.975 | locus YPR106W, strain ISR1, active compounds read low 0.96 | locus YPR111W, strain DBF20, active compounds read low 0.963 | strain NNK1, active compounds read low 0.958 | strain TSCII, active compounds read low 0.968

Cc1cccc2nc(-c3ccccc3)oc(=O)c12
inactive: [10] 0.966 | locus YBR229C, strain ROT2, active compounds read low 0.975 | [1] 0.968 | locus YDR150W, strain NUM1, active compounds read low 0.934 | locus YEL061C, strain CIN8, active compounds read low 0.936 | locus YGR078C, strain PAC10, active compounds read low 0.959 | locus YGR229C, strain SMI1, active compounds read low 0.984 | [2] 0.708 | locus YHR087W, strain rtc3, active compounds read low 0.953 | locus YJL187C, strain SWE1, active compounds read low 0.946 | locus YJR043C, strain POL32, active compounds read low 0.971 | [11] 0.942 | locus YKL190W, strain CNB1, active compounds read low 0.987 | locus YLR039C, strain RIC1, active compounds read low 0.826 | locus YLR058C, strain SHM2 (second series), active compounds read low 0.968 | locus YLR262C, strain YPT6, active compounds read low 0.942 | locus YML094W, strain GIM5, active compounds read low 0.88 | locus YMR219W, strain ESC1, active compounds read low 0.976 | locus YMR263W, strain SAP30, active compounds read low 0.958 | [12] 0.735 | locus YNL128W, strain TEP1, active compounds read low 0.974 | [13] 0.975 | locus YNL298W, strain CLA4 (second series), active compounds read low 0.95 | locus YNL322C, strain KRE1, active compounds read low 0.983 | locus YNR030W, strain Alg12, active compounds read low 0.929 | locus YOL006C, strain TOP1, active compounds read low 0.801 | [14] 0.915 | locus YPR135W, strain CTF4, active compounds read low 0.812
active: locus YLR085C, strain ARP6, active compounds read low 0.744 | locus YPL055C, strain LGE1, active compounds read low 0.781

COc1ccccc1OCC(O)CN1CCN(CC(=O)Nc2c(C)cccc2C)CC1 (stereo not drawn)
inactive: [10] 0.996 | locus YAL021C, strain ccr4, active compounds read low 0.991 | locus YAL026C, strain drs2, active compounds read low 1.03 | locus YAL030W, strain snc1, active compounds read low 1.01 | locus YAL040C, strain CLN3, active compounds read low 1 | locus YBL061C, strain skt5, active compounds read low 1.02 | locus YBR009C, strain hhf1, active compounds read low 0.986 | locus YBR023C, strain chs3, active compounds read low 1.03 | locus YBR171W, strain sec66, active compounds read low 1.02 | locus YBR231C, strain swc5, active compounds read low 0.991 | locus YBR279W, strain paf1, active compounds read low 1.02 | locus YCL011C, strain gbp2, active compounds read low 1.01 | locus YCL016C, strain dcc1, active compounds read low 1.04 | locus YCL061C, strain MRC1 (second series), active compounds read low 1 | locus YCL061C, strain MRC1, active compounds read low 0.993 | locus YCL069W, strain vba3, active compounds read low 1.02 | locus YCR088W, strain abp1, active compounds read low 1.02 | locus YDL005C, strain med2, active compounds read low 1 | locus YDL040C, strain nat1, active compounds read low 1 | locus YDR001C, strain nth1, active compounds read low 1 | locus YDR069C, strain doa4, active compounds read low 0.991 | locus YDR137W, strain rgp1, active compounds read low 1.06 | locus YDR159W, strain sac3, active compounds read low 0.912 | locus YDR195W, strain ref2 0.993 | locus YDR297W, strain sur2, active compounds read low 1 | locus YDR334W, strain swr1, active compounds read low 1 | locus YDR335W, strain msn5, active compounds read low 1.01 | locus YDR363W, strain ESC2, active compounds read low 0.998 | locus YDR392W, strain spt3, active compounds read low 0.942 | locus YEL003W, strain gim4, active compounds read low 0.976 | locus YEL037C, strain rad23, active compounds read low 1.01 | locus YEL061C, strain CIN8 (second series), active compounds read low 0.997 | locus YER002W, strain NOP16, active compounds read low 0.993 | locus YER015W, strain faa2, active compounds read low 1.01 | locus YER016W, strain bim1, active compounds read low 1.03 | locus YER111C, strain swi4, active compounds read low 1.02 | locus YER155C, strain BEM2 (second series), active compounds read low 0.957 | locus YFR010W, strain ubp6, active compounds read low 0.97 | locus YGL167C, strain pmr1, active compounds read low 0.989 | locus YGL173C, strain kem1, active compounds read low 0.987 | locus YGL227W, strain vid30, active compounds read low 1.02 | locus YGL240W, strain doc1, active compounds read low 0.987 | locus YGL253W, strain hxk2, active compounds read low 1.06 | locus YHR013C, strain ard1, active compounds read low 1.03 | locus YHR027C, strain rpn1, active compounds read low 0.988 | [2] 1.06 | [3] 1.05 | locus YHR142W, strain chs7, active compounds read low 1.02 | locus YJL092W, strain hpr5, active compounds read low 1 | locus YJL095W, strain BCK1 (second series), active compounds read low 1.02 | [4] 1.02 | locus YJL115W, strain asf1, active compounds read low 1 | locus YJL129C, strain trk1, active compounds read low 1.03 | locus YJL154C, strain vps35, active compounds read low 1 | locus YJL164C, strain tpk1, active compounds read low 0.979 | locus YJL166W, strain qcr8, active compounds read low 0.997 | [5] 0.977 | [11] 1 | locus YKL160W, strain elf1, active compounds read low 1.01 | locus YKR026C, strain gcn3, active compounds read low 1 | locus YKR091W, strain srl3, active compounds read low 1 | locus YLL001W, strain dnm1, active compounds read low 0.964 | locus YLL026W, active compounds read low 1.01 | locus YLL041C, strain sdh2, active compounds read low 1.02 | locus YLR027C, strain aat2, active compounds read low 1 | [6] 0.982 | locus YLR221C, strain rsa3, active compounds read low 0.972 | locus YLR258W, strain gsy2, active compounds read low 1.03 | locus YLR262C, strain YPT6 (second series), active compounds read low 1.02 | locus YLR320W, strain mms22, active compounds read low 0.937 | locus YLR342W, strain FKS1, active compounds read low 1.02 | locus YLR357W, strain rsc2, active compounds read low 0.99 | locus YLR370C, strain arc18, active compounds read low 1.01 | locus YLR384C, strain iki3, active compounds read low 0.997 | locus YML120C, strain ndi1, active compounds read low 0.976 | locus YMR058W, strain fet3, active compounds read low 1.01 | locus YMR125W, strain sto1, active compounds read low 1.01 | locus YMR129W, active compounds read low 0.988 | locus YMR205C, strain PFK2, active compounds read low 1 | locus YMR231W, strain pep5, active compounds read low 1 | [12] 1.02 | locus YNL071W, strain lat1, active compounds read low 1 | [13] 1.06 | locus YNL175C, strain NOP13, active compounds read low 1.01 | [7] 0.963 | locus YNL197C, strain WHI3, active compounds read low 1.01 | locus YNL209W, strain ssb2, active compounds read low 1.02 | locus YNL224C, strain SQS1, active compounds read low 1.01 | locus YNL248C, strain rpa49, active compounds read low 1.07 | locus YNL322C, strain KRE1 (second series), active compounds read low 1.02 | locus YNR049C, strain mso1, active compounds read low 1 | locus YOR001W, strain rrp6, active compounds read low 0.924 | locus YOR070C, strain gyp1, active compounds read low 1.01 | locus YOR080W, strain dia2, active compounds read low 1.01 | locus YOR083W, strain WHI5 (second series), active compounds read low 1.02 | locus YOR083W, strain WHI5, active compounds read low 0.974 | locus YOR106W, strain vam3, active compounds read low 1.04 | [8] 1.01 | locus YOR265W, strain rbl2, active compounds read low 0.98 | locus YOR270C, strain vph1, active compounds read low 0.991 | locus YOR290C, strain snf2, active compounds read low 1.06 | locus YPL051W, strain arl3, active compounds read low 1.04 | locus YPL078C, strain atp4, active compounds read low 1.07 | locus YPL106C, strain sse1, active compounds read low 1.1 | locus YPL240C, strain hsp82, active compounds read low 1 | [14] 1.01 | [9] 1.05
